{"source": "PubChem BioAssay (NCI)", "note": "Compounds without any hit were thinned out: in the full panel of roughly 79,000, 15% have a hit. A number with no mark means an inactive call. Calls of active or inactive are those of the source. No stated cut-off is given here; in the data, active means growth inhibition above about 70%; inactive means the rest.", "data": [{"test": "NCI Yeast Anticancer Drug Screen. Data for the sgs1 mgt1 strain (AID 161);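 further: 0% = growth of cultures given vehicle only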", "details": "S. cerevisiae sgs1 mgt1 strain, at 50.0 µM (retest, dose inferred, filed as 5.0), hits give high values", "summary_of_the_method": "(§1)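 Yeast cells carrying a defined DNA-repair defect were exposed to test compounds. Growth inhibition was measured relative to vehicle-treated controls.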", "values": [{"smiles": "S=C(S)NN1CCOCC1", "growth inhibition": "91% (active)"}, {"smiles": "COc1cc2c3c(cccc3c1)C(=O)N(CCN(C)C)C2=O", "growth inhibition": "23%"}, {"smiles": "COC(=O)C1=C(C)NC(C)=C(C(=O)OCCCN2CCC(c3ccccc3)(c3ccccc3)CC2)C1c1cccc([N+](=O)[O-])c1", "note": "(stereo not given)", "growth inhibition": "98% (active)"}, {"smiles": "c1ccc2c(c1)Oc1cccc3cccc-2c13", "growth inhibition": "43%"}, {"smiles": "CN(C)CCOc1ccc2c(c1)C/C(=C/c1ncc([N+](=O)[O-])n1C)C2=O", "growth inhibition": "82% (active)"}, {"smiles": "Cc1ccc(CCC2=CCCc3c2ccc2ccccc32)cc1", "growth inhibition": "10%"}, {"smiles": "CNC(=O)OCc1c(COC(=O)NC)c(-c2ccc(Cl)c(Cl)c2)n2c1CCC2", "growth inhibition": "99% (active)"}, {"smiles": "Clc1ccccc1C1OC1c1ccccc1Cl", "note": "(stereo not given)", "growth inhibition": "98% (active)"}, {"smiles": "O=[N+]([O-])c1cc(CCl)ccc1CCl", "growth inhibition": "98% (active)"}, {"smiles": "O=C1C=CC(=O)c2c(O)c(Nc3ccc(OC(F)(F)F)cc3)c(Cl)c(O)c21", "growth inhibition": "49%"}, {"smiles": "S=c1[nH]nc(Nc2ccc(Cl)cc2)s1", "growth inhibition": "86% (active)"}, {"smiles": "Cn1ccnc1Oc1ccc(Cl)cc1", "growth inhibition": "37%"}, {"smiles": "BrCc1cccc2ccc3cccc(CBr)c3c12", "growth inhibition": "85% (active)"}, {"smiles": "O=C1c2ccccc2-c2nc3ccccc3nc21", "growth inhibition": "25%"}, {"smiles": "CCCCCCCCCCCCCCCCCCNC", "growth inhibition": "97% (active)"}, {"smiles": "Oc1ccc(NCn2c(=S)sc3ccccc32)cc1", "growth inhibition": "99% (active)"}, {"smiles": "O=C1C2CC[C@@H]3C(=O)C(Cl)(Cl)[C@@H]3CCC2C1(Cl)Cl", "note": "(stereo not given in full)", "growth inhibition": "67%"}, {"smiles": "CC[n+]1ccc2c(C)c3[nH]c4ccc(O)cc4c3c(C)c2c1", "growth inhibition": "31%"}, {"smiles": "Cc1ccc(-n2cc(-c3ccc(Cl)cc3)c(C#N)c2N)cc1", "growth inhibition": "52%"}, {"smiles": "CC(=O)[O][Bi]([c]1ccccc1)[c]1ccccc1", "growth inhibition": "96% (active)"}, {"smiles": "CC1=C(SCCO)C(=O)c2ccccc2C1=O", "growth inhibition": "72% (active)"}, {"smiles": "C/C(=N\\O)C1CC2C=C(C#N)C1N(Cc1ccccc1)C2", "note": "(stereo not given)", "growth inhibition": "24%"}, {"smiles": "CC(Br)C(=O)c1ccc2cc(Br)c3ccccc3c2c1", "note": "(stereo not given)", "growth inhibition": "76% (active)"}, {"smiles": "Nc1nc(-c2cccnc2)cc(-c2cc(-c3cccnc3)nc(N)n2)n1", "growth inhibition": "15%"}, {"smiles": "CC(C)=CC(=O)O[C@@H]1CC(C)(C)CC2C3=CCC4[C@]56CC[C@](O)(OC5)C(C)(C)C6CC[C@@]4(C)C3(C)CC[C@]21C(=O)O", "note": "(stereo not given in full)", "growth inhibition": "89% (active)"}, {"smiles": "CCC(C)COC(=O)c1ccc(N=Cc2ccc(C=Nc3ccc(C(=O)OCC(C)CC)cc3)cc2)cc1", "note": "(stereo not given)", "growth inhibition": "98% (active)"}, {"smiles": "Oc1cccc2c(Cl)ccnc12", "growth inhibition": "99% (active)"}, {"smiles": "O=C(O)c1cccc(-c2c3ccc(=O)cc-3oc3cc(O)ccc23)c1", "growth inhibition": "39%"}, {"smiles": "CN(CCc1ccccn1)c1ccc2c(c1)Cc1ccccc1-2", "growth inhibition": "82% (active)"}, {"smiles": "Cc1cc(S(=O)(=O)/N=C(/NN)NNc2cccc(C(F)(F)F)n2)c(S)cc1Cl", "growth inhibition": "44%"}, {"smiles": "O=C1C2C(C(=O)N1c1ccc(OCc3ccccc3)cc1)C1c3ccccc3C2C2CCCCN21", "note": "(stereo not given)", "growth inhibition": "61%"}, {"smiles": "Nc1ccccc1CC(O)C(=O)O", "note": "(stereo not given)", "growth inhibition": "95% (active)"}, {"smiles": "O=C(O)C1CCCCC1c1c2ccc(=O)c(O)c-2oc2c(O)c(O)ccc12", "note": "(stereo not given)", "growth inhibition": "80% (active)"}, {"smiles": "Cc1ccc2ccc(O)cc2c1", "growth inhibition": "43%"}, {"smiles": "O=C1C(=O)c2ccccc2C=C1[N+](=O)[O-]", "growth inhibition": "77% (active)"}, {"smiles": "COC(=O)c1ccc(NCC2=CC(=O)C=CC2=O)cc1O", "growth inhibition": "98% (active)"}, {"smiles": "C(CCSC1=NCCN1)CSC1=NCCN1", "note": "(tested in a mixture with another compound)", "growth inhibition": "99% (active)"}, {"smiles": "N#Cc1c(N)[nH]c2ccc(Sc3ccccc3)cc12", "growth inhibition": "40%"}, {"smiles": "CCNc1nnc(CSc2nc(-c3ccccc3)c(-c3ccccc3)[nH]2)s1", "growth inhibition": "97% (active)"}, {"smiles": "CC[C@@]1(O)C(=O)OCc2c1cc1n(c2=O)Cc2cc3c(N)cccc3nc2-1", "growth inhibition": "14%"}]}, {"test": "NCI Yeast Anticancer Drug Screen. Data for the sgs1 mgt1 strain (AID 161)", "details": "S. cerevisiae sgs1 mgt1 strain, at 50.0 µM, hits give high values", "summary_of_the_method": "as §1", "values": [{"smiles": "S=C(S)NN1CCOCC1", "growth inhibition": "77.2% (active)"}, {"smiles": "COc1cc2c3c(cccc3c1)C(=O)N(CCN(C)C)C2=O", "growth inhibition": "-13.1%"}, {"smiles": "COC(=O)C1=C(C)NC(C)=C(C(=O)OCCCN2CCC(c3ccccc3)(c3ccccc3)CC2)C1c1cccc([N+](=O)[O-])c1", "note": "(stereo not given)", "growth inhibition": "94% (active)"}, {"smiles": "c1ccc2c(c1)Oc1cccc3cccc-2c13", "growth inhibition": "47.6%"}, {"smiles": "CN(C)CCOc1ccc2c(c1)C/C(=C/c1ncc([N+](=O)[O-])n1C)C2=O", "growth inhibition": "83.1% (active)"}, {"smiles": "Cc1ccc(CCC2=CCCc3c2ccc2ccccc32)cc1", "growth inhibition": "33%"}, {"smiles": "CNC(=O)OCc1c(COC(=O)NC)c(-c2ccc(Cl)c(Cl)c2)n2c1CCC2", "growth inhibition": "78.5% (active)"}, {"smiles": "Clc1ccccc1C1OC1c1ccccc1Cl", "note": "(stereo not given)", "growth inhibition": "44.9%"}, {"smiles": "O=[N+]([O-])c1cc(CCl)ccc1CCl", "growth inhibition": "98.5% (active)"}, {"smiles": "O=C1C=CC(=O)c2c(O)c(Nc3ccc(OC(F)(F)F)cc3)c(Cl)c(O)c21", "growth inhibition": "73% (active)"}, {"smiles": "S=c1[nH]nc(Nc2ccc(Cl)cc2)s1", "growth inhibition": "89% (active)"}, {"smiles": "Cn1ccnc1Oc1ccc(Cl)cc1", "growth inhibition": "32.1%"}, {"smiles": "BrCc1cccc2ccc3cccc(CBr)c3c12", "growth inhibition": "72% (active)"}, {"smiles": "O=C1c2ccccc2-c2nc3ccccc3nc21", "growth inhibition": "-24.4%"}, {"smiles": "CCCCCCCCCCCCCCCCCCNC", "growth inhibition": "81.2% (active)"}, {"smiles": "Oc1ccc(NCn2c(=S)sc3ccccc32)cc1", "growth inhibition": "91.2% (active)"}, {"smiles": "O=C1C2CC[C@@H]3C(=O)C(Cl)(Cl)[C@@H]3CCC2C1(Cl)Cl", "note": "(stereo not given in full)", "growth inhibition": "84.6% (active)"}, {"smiles": "CC[n+]1ccc2c(C)c3[nH]c4ccc(O)cc4c3c(C)c2c1", "growth inhibition": "9.25%"}, {"smiles": "Cc1ccc(-n2cc(-c3ccc(Cl)cc3)c(C#N)c2N)cc1", "growth inhibition": "67.6%"}, {"smiles": "CC(=O)[O][Bi]([c]1ccccc1)[c]1ccccc1", "growth inhibition": "86.5% (active)"}, {"smiles": "CC1=C(SCCO)C(=O)c2ccccc2C1=O", "growth inhibition": "81.5% (active)"}, {"smiles": "C/C(=N\\O)C1CC2C=C(C#N)C1N(Cc1ccccc1)C2", "note": "(stereo not given)", "growth inhibition": "3.75%"}, {"smiles": "CC(Br)C(=O)c1ccc2cc(Br)c3ccccc3c2c1", "note": "(stereo not given)", "growth inhibition": "74.5% (active)"}, {"smiles": "Nc1nc(-c2cccnc2)cc(-c2cc(-c3cccnc3)nc(N)n2)n1", "growth inhibition": "0.15%"}, {"smiles": "CC(C)=CC(=O)O[C@@H]1CC(C)(C)CC2C3=CCC4[C@]56CC[C@](O)(OC5)C(C)(C)C6CC[C@@]4(C)C3(C)CC[C@]21C(=O)O", "note": "(stereo not given in full)", "growth inhibition": "85.2% (active)"}, {"smiles": "CCC(C)COC(=O)c1ccc(N=Cc2ccc(C=Nc3ccc(C(=O)OCC(C)CC)cc3)cc2)cc1", "note": "(stereo not given)", "growth inhibition": "70.3% (active)"}, {"smiles": "Oc1cccc2c(Cl)ccnc12", "growth inhibition": "93.8% (active)"}, {"smiles": "O=C(O)c1cccc(-c2c3ccc(=O)cc-3oc3cc(O)ccc23)c1", "growth inhibition": "54.2%"}, {"smiles": "CN(CCc1ccccn1)c1ccc2c(c1)Cc1ccccc1-2", "growth inhibition": "83.3% (active)"}, {"smiles": "Cc1cc(S(=O)(=O)/N=C(/NN)NNc2cccc(C(F)(F)F)n2)c(S)cc1Cl", "growth inhibition": "30.6%"}, {"smiles": "O=C1C2C(C(=O)N1c1ccc(OCc3ccccc3)cc1)C1c3ccccc3C2C2CCCCN21", "note": "(stereo not given)", "growth inhibition": "90.7% (active)"}, {"smiles": "Nc1ccccc1CC(O)C(=O)O", "note": "(stereo not given)", "growth inhibition": "94.5% (active)"}, {"smiles": "O=C(O)C1CCCCC1c1c2ccc(=O)c(O)c-2oc2c(O)c(O)ccc12", "note": "(stereo not given)", "growth inhibition": "59.4%"}, {"smiles": "Cc1ccc2ccc(O)cc2c1", "growth inhibition": "80.1% (active)"}, {"smiles": "O=C1C(=O)c2ccccc2C=C1[N+](=O)[O-]", "growth inhibition": "73.7% (active)"}, {"smiles": "COC(=O)c1ccc(NCC2=CC(=O)C=CC2=O)cc1O", "growth inhibition": "93.5% (active)"}, {"smiles": "C(CCSC1=NCCN1)CSC1=NCCN1", "note": "(tested in a mixture with another compound)", "growth inhibition": "99.5% (active)"}, {"smiles": "N#Cc1c(N)[nH]c2ccc(Sc3ccccc3)cc12", "growth inhibition": "52.9%"}, {"smiles": "CCNc1nnc(CSc2nc(-c3ccccc3)c(-c3ccccc3)[nH]2)s1", "growth inhibition": "64.8%"}, {"smiles": "CC[C@@]1(O)C(=O)OCc2c1cc1n(c2=O)Cc2cc3c(N)cccc3nc2-1", "growth inhibition": "19.9%"}]}]}
